PubChem BioAssay
The source made the active and inactive calls. How the calls were made is not given here.

These molecules were tested against Pantothenate synthetase (Mycobacterium tuberculosis (strain ATCC 25618 / H37Rv)) (UniProt P9WIL5) (assay: Recombinant Mtb pantothenate synthetase (PanC) inhibitors, coupled enzyme, confirmatory (AID 375;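 further: 0% = full reaction with vehicle and 100% = no enzyme background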)). Settings: coupled enzyme assay; at 10 µM, stronger effect = higher value.
Pantothenate synthetase (Mycobacterium tuberculosis (strain ATCC 25618 / H37Rv)), sequence (P9WIL5 whole entry, looked up): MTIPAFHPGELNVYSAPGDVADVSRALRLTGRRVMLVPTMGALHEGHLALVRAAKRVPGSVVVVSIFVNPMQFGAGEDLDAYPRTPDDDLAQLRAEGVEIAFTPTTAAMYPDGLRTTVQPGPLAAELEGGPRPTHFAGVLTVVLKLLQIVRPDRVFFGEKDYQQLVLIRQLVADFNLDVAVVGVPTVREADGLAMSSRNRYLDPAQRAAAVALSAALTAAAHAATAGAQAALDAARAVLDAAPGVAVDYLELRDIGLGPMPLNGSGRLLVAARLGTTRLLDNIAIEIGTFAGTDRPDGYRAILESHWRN

SMILES	inhibition
CC(NS(=O)(=O)c1ccc(OCC(=O)N2CCOCC2)c(Cl)c1)c1ccccc1 (centres undefined)	1% (inactive)
OCCn1c(CSc2nnc(-c3ccco3)n2-c2ccccc2)nc2ccc(Cl)cc21	2% (inactive)
CCOc1ccc(OCC)c2sc(C)nc12	2% (inactive)
CCOC(=O)C1CCN(Cc2c(O)ccc3ccccc23)CC1	1% (inactive)
O=C(OC1CCOC1=O)c1ccc2ccccc2n1 (centres undefined)	4% (inactive)
Cc1nc2c(c(=O)n1CC1CCCO1)c1nc3ccccc3nc1n2CC(C)C (centres undefined)	0% (inactive)
O=C(CSc1ncn[nH]1)c1ccco1	0% (inactive)
CCOC(=O)C1CCCN(CCCc2ccccc2)C1 (centres undefined)	0% (inactive)
COc1ccc2[nH]c(C)c(CCN3C(=O)OC(C)(C)C3(C)O)c2c1 (centres undefined)	0% (inactive)
Fc1ccc(-c2ccc(-c3nn4c(-c5ccco5)nnc4s3)o2)cc1	14% (inactive)
CCCNCC(O)COc1ccccc1C(=O)CCc1ccccc1 (centres undefined)	0% (inactive)
CCc1ccc2nc(NC(=O)CSCc3c(C)noc3C)sc2c1	6% (inactive)
CC(C)(C)c1ccc(C(=O)N2CCC(C(=O)NCc3ccncc3)CC2)cc1	0% (inactive)
CCc1nc2scc(-c3ccccc3)c2c(=O)n1N	5% (inactive)
Cn1c(C(=O)N2CCCC(C(=O)NCCCc3ccccc3)C2)cc2sccc21 (centres undefined)	0% (inactive)
O=C(C1CCC(CNS(=O)(=O)c2cccc3cccnc23)CC1)N1CCCC1 (centres undefined)	0% (inactive)
COC(=O)Cn1c(CN2CCN(c3ccccc3F)CC2)nc2c1c(=O)n(C)c(=O)n2C	0% (inactive)
Cc1cc(C)c2[nH]c(=O)c(C(c3nnnn3Cc3ccc4c(c3)OCO4)N3CCC(C)CC3)cc2c1 (centres undefined)	0% (inactive)
O=S(CC(O)COCc1ccc(Cl)cc1)c1ccccn1 (centres undefined)	0% (inactive)
CCN(c1c(C)n(C)n(-c2ccccc2)c1=O)S(C)(=O)=O	5% (inactive)
CC1CN(c2nc3ccccn3c(=O)c2/C=C(\C#N)S(=O)(=O)c2ccccc2)CC(C)O1 (centres undefined)	5% (inactive)
O=C(NCCC1=CCCCC1)c1cc2c(s1)CS(=O)(=O)C2	1% (inactive)
c1ccc(OCCCn2nnc(-c3ccncc3)n2)cc1	3% (inactive)
COc1cccc(C(=O)Nc2cccc(C(=O)N3CCOCC3)c2)c1	2% (inactive)
